In ChEMBL document CHEMBL3988442, “University of Dundee, Small-Polar-MMV Screening Library” (2021):
Among all 48,000 compounds or so, about 13,000 (27%) showed an effect of 50% or more. The list shows a part of the results.

Each compound was assayed on Wolbachia pipientis (assay: Anti-Wolbachia Cell-Based Screen). Settings: 5 µM.
Assay type: functional
Design: scale not given: in the data most compounds retested in dose-response had high values

| Compound | Percent Effect [%] |
| --- | --- |
| Cn1nc(COc2cccnc2)c2c1CCN(Cc1ccco1)C2.O=C(O)C(F)(F)F.O=C(O)C(F)(F)F | -12.77 |
| Cc1cc(C)nc(CCNc2nccc(CCC(F)(F)F)n2)n1 | -9.076 |
| CC(c1ccccc1Cl)N1CCN(C(=O)c2ccc(=O)[nH]c2)CC1 (configuration not stated) | -13 |
| COc1ccc(-n2ccnc2-c2cnc(N(C)C)nc2)cc1OC | -6.365 |
| Cn1cnnc1C1CCCN(C(=O)NCCn2ccnc2)C1 (configuration not stated) | 89.71 |
| Cc1cc(N2CCCC(OC(=O)CCN3CCCC3=O)C2)nc(C)n1 (configuration not stated) | -12.05 |
| CC(C)C(=O)NC1CCCN(C(=O)c2cc3ccccc3cc2O)C1 (configuration not stated) | 101.9 |
| CC(C)c1nc(C2CCCN(C(=O)CS(=O)(=O)C(C)C)C2)no1 (configuration not stated) | -11.89 |
| COCCc1noc(CN2CCN(CC(O)c3ccccc3)CC2)n1 (configuration not stated) | 5.305 |
| CO[C@@H]1CCN(C(=O)Cc2ccsc2)[C@H]1Cc1cccnc1.O=C(O)C(F)(F)F | 94.83 |
| CCc1oc(C(=O)NCCc2nc(C(=O)O)cs2)cc1CN1CCCC1 | 10.42 |
| CCNC(=O)CN(CC)C(=O)c1cccc(Nc2cnn(C)c2)c1 | -0.2175 |
| Cc1ncsc1CCN(C)C(=O)CN1C(=O)OC[C@@H]1c1ccccc1 | -3.352 |
| CN(C)CCNC(=O)c1sc2ccccc2c1C1CCC(CN)CC1.Cl (configuration not stated) | 88.67 |
| O=C(c1csnn1)N1CCCC(n2cncn2)C1 (configuration not stated) | 98.21 |
| COc1ccc2c(c1)CN(Cc1ccco1)C(=O)CCN2CC(C)(C)O | 126.9 |
| O=C(O)C(F)(F)F.O=C(c1ccccc1)N1CCCC2(CCN2Cc2cccc(F)c2)C1 (configuration not stated) | 106.4 |
| CN(c1ncc(C(N)=O)cc1Cl)C1CCC(c2ccccc2)CC1 (configuration not stated) | -13.88 |
| CN(Cc1ccco1)C(=O)NCc1nnc2n1CCC2 | 1.808 |
| COc1cccc(S(=O)(=O)N2CCCc3c(OC)nn(C)c3C2)c1 | -0.459 |
| CNC(=O)NC(=O)C(C)N1CCN(C2CCCC2)CC1 (configuration not stated) | -18 |
| CCc1nccc(CN2CCC(CNC(=O)Nc3ccccc3)C2)n1 (configuration not stated) | -10.66 |
| CN(C)[C@@H]1CCN(C(=O)C2CCOCC2)[C@H]1Cc1ccncc1.O=C(O)C(F)(F)F.O=C(O)C(F)(F)F | -5.936 |
| O=C1CCCN1CC1CN(C(=O)N2CCOCC2)Cc2nccn2C1 (configuration not stated) | 4.749 |
| O=C(NCc1cc(=O)n2c(n1)CN(CC1CC1)CCC2)c1ccsc1.O=C(O)C(F)(F)F | 88.56 |
| CCN1CCCC(CNC(=O)C2(c3cc(C)cc(C)c3)CCC2)C1 (configuration not stated) | 97.54 |

| Compound | Percent Effect [%] |
| --- | --- |
| O=C(c1ccc2c(c1)OCO2)N1CCCSCC1CN1CCCC1 (configuration not stated) | 1.32 |
| CCc1nc(C)c([C@H]2CN(C)C[C@@H]2C(=O)Nc2ccc(OC)nc2)[nH]1 | 6.695 |
| O=C(O)C(F)(F)F.O=C(c1cnc2ccccc2c1)N1CCC2(CCN2c2ncccn2)C1 (configuration not stated) | 69.16 |
| CCN(CC)C(CNS(=O)(=O)c1ccc(C(=O)NC)cc1)c1ccco1 (configuration not stated) | 0.6188 |
| Cc1csc(C(C)(C)NCCCS(C)(=O)=O)n1 | -31.79 |
| O=C(CC1CC1)NC[C@]12COC[C@H]1CN(c1ncc(F)cn1)C2.O=C(O)C(F)(F)F | -10.91 |
| NS(=O)(=O)CCCC(=O)N1CCC2(CC1)c1ccccc1CC2O (configuration not stated) | -16.64 |
| CN1C(=O)[C@H]2CC[C@@H]1CN(C(=O)c1csc(Cc3ccccc3)n1)C2 | -11.33 |
| Cc1ncsc1C(=O)N(C)Cc1cccc(Cl)c1 | -11.93 |
| Cc1nc(COCc2cnc3n2CCN(CC2CCC2)C3C)cs1.O=C(O)C(F)(F)F (configuration not stated) | -9.854 |
| Fc1cnc(N2CC[C@@H]3OC(COCc4cccnc4)CC[C@@H]32)nc1.O=C(O)C(F)(F)F.O=C(O)C(F)(F)F (some centres not stated) | -10.65 |
| COc1ccnc(N2CCN(C(=O)NCc3ccc(C)s3)CC2)n1 | -6.706 |
| Cc1csc(N2CCN(C(=O)Cc3ccc(C)s3)CC2)n1 | 9.508 |
| O=C(NCCOCC1CC1)Nc1ccc(F)cc1 | -7.278 |
| O=C(c1ccc2sccc2c1)N1CCC(C(=O)O)(n2cccn2)CC1 | -6.348 |
| Cc1cc(C)c2nc(CN3CCOC(CCO)C3)cc(O)c2c1 (configuration not stated) | -3.808 |
| O=C1CCC(=O)N1c1nn(Cc2c(F)cccc2Cl)cc1Cl | 84.15 |
| CCc1nccn1CCCNC(=O)CN1CCN(c2ncccn2)CC1 | -11.95 |
| CN1CCN(C2CCN(Cc3noc(C(C)(C)C)n3)CC2)C1=O | 10.06 |
| CCCc1nnsc1C(=O)NCC1CCN(c2ccccn2)CC1 | -9.247 |
| CCOC[C@@H]1CC[C@H]2[C@H](CCN2C(=O)c2ccncc2F)O1 | 103.3 |
| Cn1ccc(C(=O)N2C[C@@H]3OCCN(c4ncccn4)[C@@H]3C2)n1.O=C(O)C(F)(F)F | 98.93 |
| Cc1cc(CN2CCN(C(=O)CCc3cccc(F)c3F)CC2)on1 | -11.44 |
| CS(=O)(=O)NC1CCN(Cc2coc(-c3ccc(Cl)cc3)n2)CC1 | 11.26 |
| Cc1cnc(N2C[C@@H]3[C@@H](C2)OCC(=O)N3CC2CC2)nc1 | 5.534 |
| CC(=O)N1N=C(c2ccco2)OC1C(=O)NCCc1ccc(F)cc1 (configuration not stated) | 117.3 |

| Compound | Percent Effect [%] |
| --- | --- |
| CN(C)S(=O)(=O)N1C[C@@H]2CC[C@H](C1)N(Cc1ccc(F)c(F)c1)C2 | -2.464 |
| COc1ccc(OC)c(C2CCN(C(=O)C3CCN(C(C)C)CC3)C2)c1 (configuration not stated) | -6.334 |
| CCCNC(=O)C(C)NC(=O)CCc1ccccc1Br (configuration not stated) | -13.88 |
| O=C(CC1CC1)NCc1cn2c(n1)CN(Cc1cccc(F)c1)CC2.O=C(O)C(F)(F)F | 2.246 |
| CC(C)NC(=O)CS(=O)(=O)c1cc2c(cc1Cl)OCCO2 | -3.378 |
| C1CC(CN2CCO[C@H]3[C@H](OCC4CC4)CC[C@@H]32)CCO1.O=C(O)C(F)(F)F | -2.542 |
| O=C(O)C1(Cc2ccc(F)cc2F)CCCN(Cc2ccncc2)C1 (configuration not stated) | 1.95 |
| CC(C)CC1SCC(=O)Nc2c1cnn2C(C)C (configuration not stated) | 1.479 |
| Cc1cc(C(=O)N(CCN(C)C)Cc2ccc(Cl)cc2)no1 | -11.55 |
| O=C(NC[C@H]1CCCC[C@H]1O)c1cccc2[nH]c(-c3ccco3)nc12 | 127.5 |
| CC(C)CN1CCS(=O)(=O)[C@@H]2CCN(S(=O)(=O)c3ccccc3)CC[C@@H]21.O=C(O)C(F)(F)F | -6.866 |
| COc1cc(CNC(=O)C(C)SC)cc(Br)c1OC (configuration not stated) | 11.13 |
| O=c1n(CCn2cccc2)nc(C2CCNCC2)n1Cc1ccccc1 | -16.93 |
| CC(C)N[C@@H]1CO[C@H](CNC(=O)c2cccs2)[C@H]1O | 0.5301 |
| COc1cccc(OC)c1C(=O)N1C[C@@H](CN(C)C)[C@@H](CO)C1 | -5.352 |
| Nc1cccc(-c2cccc3ccnn23)n1 | 9.414 |
| O=C(Nc1ccccc1)N1CCC(N2Cc3ncccc3C2=O)CC1 | -2.29 |
| CCOCc1ncn2c1CN(S(=O)(=O)c1ccc(F)cc1)CC2 | 3.769 |
| Cc1ccc(C(CNCc2ccncc2)N2CCOCC2)s1 (configuration not stated) | -8.996 |
| CSCc1cc(F)ccc1CNCc1cccc(O)c1 | 105.8 |
| O=C(Cc1ccc(O)c(Cl)c1)N1CCCCC1CCn1cccn1 (configuration not stated) | -6.522 |
| Cc1[nH]c2c(F)cccc2c1CC(=O)N1CCC(NS(C)(=O)=O)CC1 | 3.004 |
| CN(C)CCn1ccc2cc(NC(=O)NCc3ncnn3C)ccc21 | 9.223 |
| COc1ncccc1CN1C[C@H]2CCN(c3ccc(C)nn3)C[C@H]2C1.O=C(O)C(F)(F)F | 107.5 |
| CSCCC(=O)N1CCN(CC(C)(C)O)CC1 | -39.31 |
| Cc1noc([C@@H]2C[C@H]3OCC[C@H]3N(Cc3sccc3C)C2)n1.O=C(O)C(F)(F)F | 9.269 |

| Compound | Percent Effect [%] |
| --- | --- |
| CCCn1ncc(C(=O)NC(C)c2c(C)nn(CC)c2C)c1C (configuration not stated) | 101.8 |
| CN(C)Cc1cc(C2CCN(C(=O)C3CC34CCC4)CC2)nn1C.Cl (configuration not stated) | 106.1 |
| CC(=O)N[C@@H]1CN(Cc2ccccc2-n2cccn2)C[C@H]1C(C)C | 1.725 |
| CN1CCC(Oc2ccc(-n3ccnc3-c3nccn3C)cc2)CC1 | 110.4 |
| O=C(CC1CCN(CCc2ccccc2)CC1)NC1CCOCC1 | 134.1 |
| Cc1ccc2cc(C3(O)CCN(C(=O)CSC(C)C)CC3)ccc2n1 | 8.492 |
| COC[C@@]12CCC[C@@H]1CN(C(=O)Cc1ccco1)C2 | -55.3 |
| Nc1nc(CCNc2ncnc3c2CCN(C(=O)C2CC2)C3)cs1 | -7.691 |
| O=C(NCCOc1ccc(C(F)(F)F)cn1)c1ccoc1 | 0.7109 |
| CNC(=O)[C@@H](c1ccccc1OC)N1CCC[C@H]1C(=O)N1CCC1.Cl | -2.79 |
| COc1ccc(CN2CCn3cc(CN4CCCCC4)nc3C2)cc1.O=C(O)C(F)(F)F.O=C(O)C(F)(F)F | 13.43 |
| COCc1nc(CNC2CCSCC2)no1 | -3.755 |
| O=C(c1ccc(-n2cccn2)nc1)N1CCC(c2ccn[nH]2)C1 (configuration not stated) | 151 |
| Cc1cc(C)n(CC2CN(CC(=O)NC3(C#N)CCCC3)CCO2)n1 (configuration not stated) | 97.92 |
| COc1cccc(S(=O)(=O)CCN2CCCCC2)c1 | 0.4821 |
| CC1COCCN1Cc1nc(Cc2ccccc2)no1 (configuration not stated) | 106.6 |
| CC1(C)CNC(=O)c2nc(-c3n[nH]c(=O)[nH]3)[nH]c2C1 | -9.314 |
| Cn1c(CN2CCCC2)nnc1C1CCCN(C(=O)N2CCOCC2)C1 (configuration not stated) | -16.59 |
| Cn1ccc(C(=O)N(CC(F)F)c2cccc(Cl)c2)cc1=O | -3.04 |
| CC1CCCN(S(=O)(=O)NCCCn2ccc3ccccc32)C1 (configuration not stated) | -2.865 |
| Cc1nc(C(=O)N2CCCC(c3nc(C(C)C)cs3)C2)c[nH]1 (configuration not stated) | 27.35 |
| COC(=O)CCN1CCC(C(=O)c2cc(F)ccc2F)CC1 | -15.76 |
| Cc1ccc(C(=O)N2CCC(C(F)(F)F)CC2)cc1N1CCNC1=O | 18.95 |
| CN(Cc1cccc2cnccc12)C(=O)CCc1n[nH]c2c1CCCC2 | 113.4 |
